Data as given in PubChem BioAssay (NCI).
The panel holds about 83,000 compounds, 20% with a hit somewhere; the sample as a whole holds those more often.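 Compound tested at a single concentration for 48 hours in 96-well plates; a percent growth value below 10 was scored as active.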 Unmarked numbers belong to inactive results. Active and inactive are the calls of the source.

What follows are compounds tested on HCC-2998 colon (assay: NCI-60 one-dose screen, 48 h (100 = growth as untreated, 0 = no growth, -100 = all killed)). Conditions: 10 µM unless noted.
Experimental: Growth inhibition of the HCC-2998 human tumor cell line is measured as a screen for anti-cancer activity. Cells are grown in 96 well plates and exposed to the test compound for 48 hours. Compounds are tested at a single concentration, which is 10^-5 M for most compounds. The reported endpoint is percent growth (GI% or GIPRCNT), where numbers from 0 - 100% represent growth inhibition, and numbers from -100% - 0 represent cell death. For example, a value of 40 represents 60% growth inhibition. A value of 0 means no net growth occurred over the course of the experiment. A value of -40 indicates 40% of cells at the beginning of the experiment died by the end of the experiment. A value of -100 means all cells are dead at the end of the experiment.
NCI-60 Human Tumor Cell Lines Screen was performed using the standard one-dose NCI protocol, which is described in more detail at https://dtp.cancer.gov/discovery_development/nci-60/default.htm.
Compounds with GIPRCNT values below 10 were considered active. Activity score was based on GIPRCNT using the following formula: […]
Score is 0 for GIPRCNT values of 100 or above, 50 for GIPRCNT values of 0, and 100 for GIPRCNT values of -100.
In the case of COc1cc2c(cc1OC)CN(C)C(C)C2 (stereo not given), the growth is reported as 97.5%.
For CN1CC2CCC(C1)C2=O, the growth was 114%.
CCC(/C=C(C)/C=C/C(=O)c1c(O)c(-c2ccc(O)cc2)c[nH]c1=O)CO (stereo not given) gave a growth of 106%.
CCC(C)(C)O was tested, and the growth was 112%.
CC(=O)[O][Hg][c]1ccccc1 was tested, and the growth was -96.5% (active).
CCN(CC)c1ccc(C=C2C(=O)NC(=S)NC2=O)cc1 was tested, and the growth was 96.8%.
With CCC[CH2][Sn]1([CH2]CCC)[O]C(=O)c2cccc([N+](=O)[O-])c2C(=O)[O]1 the growth was -84.7% (active).
Compound NC(Cc1ccc(O)cc1)C(=O)N/N=C/c1ccc(N(CCCl)CCCl)cc1 (stereo not given) has a growth of 87.2%.
O=[N+]([O-])c1ccc2cnn(CSP(=S)(c3ccccc3)c3ccccc3)c2c1 was tested, and the growth was 89%.
For O=S(=O)(Cl)c1ccccc1 (tested in a mixture with another compound), the growth was 100%.
CC1(C)N=C(N)N=C(N)N1c1ccc(CCCCc2ccc(S(=O)(=O)F)cc2)c(Cl)c1 was tested, and the growth was 35.5%.
With CC1([N+](=O)[O-])COP(=O)(Nc2ccc(F)cc2)OC1 (stereo not given) the growth was 99.5%.
Work on NC(=O)SCC(=O)Nc1ccc([As](=O)(O)O)cc1 yielded a growth of 82%.
Work on Oc1ccccc1OB(Oc1ccccc1O)N(CCCl)CCCl yielded a growth of 98.4%.
C[CH2][Pb]([CH2]C)([CH2]C)[O]C(=O)COc1ccccc1 was tested, and the growth was -52% (active).
With CC(C)CCC1(CCO)C(=O)NC(=S)NC1=O the growth was 107%.
Work on Cc1ccc(C(=O)C2CN(C)CCC2(O)c2ccc(C)cc2)cc1 (stereo not given) yielded a growth of 98.3%.
O=C(CCc1ccco1)NC1CCN(CC2(c3ccc(Cl)cc3)CCC2)CC1 was tested, and the growth was 11.4%.
Compound CCOc1cc(C=C(C#N)C#N)cc(Br)c1O has a growth of 99.4%.
COP(=S)(OC)Oc1ccc(SC)c(C)c1 gave a growth of 104%.
CN(Cc1cccnc1)N=O showed a growth of 112%.
With CCOc1cc(/C=N\Nc2nnc(C)n2N)c(C)cc1N(CCCl)CCCl the growth was 3.97% (active).
Work on COC(=O)C[Se]C(=O)c1ccccc1OC(C)=O yielded a growth of 62.1%.
In the case of N#[N+]c1nc2nc(N)[nH]c(=O)c2[nH]1, the growth is reported as 104%.
C[C@]12CC[C@H]3[C@@H](C[C@@H]4N=C(c5ccc(O)cc5)S[C@@]45C[C@H](O)CC[C@]35C)[C@@H]1CC[C@@H]2O showed a growth of 95.3%.
Compound C[C@]12CCc3sc(-c4ccc(Cl)cc4)nc3C1=CC[C@@H]1[C@@H]2CC[C@]2(C)C(=O)CC[C@@H]12 has a growth of 90.4%.
Compound CN=C(NN)NN has a growth of 103%.
CC1(C)N=C(N)N=C(N)N1c1ccc(OCCCCNC(=O)c2ccc(S(=O)(=O)F)cc2)c(Cl)c1 was tested, and the growth was 83.1%.
With O=[N+]([O-])c1ccc(/C=C/C=C/c2ccc(S(=O)(=O)F)cc2)c(Cl)c1 the growth was 106%.
Compound CC1(C)N=C(N)N=C(N)N1c1ccc(CCCCc2ccc(Cl)cc2S(=O)(=O)F)c(Cl)c1 has a growth of 32%.
In the case of COc1cc(NCCCCCN=C(N)N)c2ncccc2c1, the growth is reported as 55.9%.
For OB([O][Hg][c]1ccccc1)[O][Hg][c]1ccccc1, the growth was -45.5% (active).
For CCC1CN1P(=O)(OCCOC)N1CC1CC (stereo not given), the growth was 104%.
Cc1ccc2oc(=O)c3c(c2c1)OC(N)=C(C#N)C3c1ccco1 (stereo not given) was tested, and the growth was 109%.
For COC1=CC(=O)OC(CCc2ccc3c(c2)OCO3)C1 (stereo not given), the growth was 132%.
CC(C)(O)/C=C/C(=O)[C@](C)(O)[C@H]1[C@H](O)C[C@@]2(C)[C@@H]3CC=C4[C@@H](C=C(O)C(=O)C4(C)C)[C@]3(C)C(=O)C[C@]12C was tested, and the growth was -99% (active).
In the case of O=C(O)c1nn(Cc2ccc(Cl)cc2)c2ccccc12, the growth is reported as 120%.
CC1(C)N=C(N)N=C(N)N1c1ccc(CNC(=O)Nc2ccc(S(=O)(=O)F)c(Cl)c2)c(Cl)c1 gave a growth of 39.7%.
In the case of CC[C@]12C=CCN3CC[C@@]4(c5ccc(OC)cc5N(C)[C@H]4[C@@](O)(C(=O)OC)[C@@H]1OC(=O)CCCN1CCN(CCCC(=O)O[C@@H]4[C@]5(CC)C=CCN6CC[C@@]7(c8ccc(OC)cc8N(C)[C@H]7[C@@]4(O)C(=O)OC)[C@@H]65)CC1)[C@@H]32, the growth is reported as -86.6% (active).
Work on CC(C)(C)[Si](C)(C)OC1[C@@H](O[Si](C)(C)C(C)(C)C)[C@@H](CNC(=O)NC(=O)CF)O[C@H]1n1cnc2c(NC(=O)Nc3ccccc3)ncnc21 (stereo not given in full) yielded a growth of 46.3%.
